Results published in PubChem BioAssay AID1159580 (chemical genetic matrix, 2015).
In all, about 5,500 compounds went through this assay and about 2,000 (36%) were called active. Roughly 18% stayed inconclusive and do not appear here. Rule as the data show it: active = normalized growth mostly below about 0.91 (no sharp cut-off); inconclusive = no clear call, values can overlap the other calls; inactive = mostly above about 0.92. The list shows a part of the results.

Experiment: chemical genetic growth profiling, strain panel (AID 1159580);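 also: tested at 20 µM; growth read once vehicle control cultures reached saturation at 30 °C; 1 = growth at the plate median or of vehicle wells; lower values mean less growth of the strain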
Conditions: S. cerevisiae deletion strains, growth OD
[1] = locus YAR019C, strain CDC15, hits give low values
[2] = locus YBL105C, strain PKC1, hits give low values
[3] = locus YBR135W, strain CKS1, hits give low values
[4] = locus YBR136W, strain MEC1, hits give low values
[5] = locus YBR160W, strain CDC28, hits give low values
[6] = locus YDL017W, strain CDC7, hits give low values
[7] = locus YDL028C, strain MPS1, hits give low values
[8] = locus YDL101C, strain DUN1, hits give low values
[9] = locus YDL108W, strain KIN28, hits give low values
[10] = locus YDL132W, strain cdc53, hits give low values
[11] = locus YDL214C, strain PRR2, hits give low values
[12] = locus YDR052C, strain DBF4, hits give low values
[13] = locus YDR054C, strain cdc34, hits give low values
[14] = locus YDR226W, strain ADK1, hits give low values
[15] = locus YDR477W, strain SNF1, hits give low values
[16] = locus YER123W, strain YCK3, hits give low values
[17] = locus YER133W, strain GLC7, hits give low values
[18] = locus YFL009W, strain cdc4, hits give low values
[19] = locus YFL029C, strain CAK1, hits give low values
[20] = locus YFR003C, strain YPI1, hits give low values
[21] = locus YFR019W, strain FAB1, hits give low values
[22] = locus YFR028C, strain CDC14, hits give low values
[23] = locus YGR040W, strain KSS1, hits give low values
[24] = locus YGR052W, strain FMP48, hits give low values
[25] = locus YGR092W, strain DBF2, hits give low values
[26] = locus YHR030C, strain SLT2, hits give low values
[27] = locus YHR079C, strain IRE1, hits give low values
[28] = locus YHR082C, strain KSP1, hits give low values
[29] = locus YHR205W, strain SCH9, hits give low values
[30] = locus YIL147C, strain SLN1, hits give low values
[31] = locus YJL095W, strain BCK1, hits give low values
[32] = locus YJL128C, strain PBS2, hits give low values
[33] = locus YJL157C, strain FAR1, hits give low values
[34] = locus YJR016C, strain ILV3, hits give low values
[35] = locus YJR066W, strain TOR1 (second series), hits give low values
[36] = locus YJR066W, strain TOR1, hits give low values
[37] = locus YKL048C, strain ELM1, hits give low values
[38] = locus YKL067W, strain YNK1, hits give low values
[39] = locus YKL101W, strain HSL1, hits give low values
[40] = locus YKL193C, strain SDS22, hits give low values
[41] = locus YKL203C, strain TOR2, hits give low values
[42] = locus YLR113W, strain HOG1, hits give low values
[43] = locus YLR133W, strain CKI1, hits give low values
[44] = locus YLR403W, strain SFP1, hits give low values
[45] = locus YML070W, strain DAK1, hits give low values
[46] = locus YMR001C, strain CDC5, hits give low values
[47] = locus YMR205C, strain PFK2 (second series), hits give low values
[48] = locus YMR277W, strain FCP1, hits give low values
[49] = locus YNL006W, strain LST8, hits give low values
[50] = locus YNL020C, strain ARK1, hits give low values
[51] = locus YNL161W, strain CBK1, hits give low values
[52] = locus YNL183C, strain NPR1, hits give low values
[53] = locus YNL207W, strain RIO2, hits give low values
[54] = locus YNL222W, strain SSU72, hits give low values
[55] = locus YNL307C, strain MCK1 (second series), hits give low values
[56] = locus YOL078W, strain AVO1, hits give low values
[57] = locus YOL136C, strain PFK27, hits give low values
[58] = locus YOR061W, strain CKA2, hits give low values
[59] = locus YOR119C, strain RIO1, hits give low values
[60] = locus YOR231W, strain MKK1, hits give low values
[61] = locus YOR329C, strain SCD5, hits give low values
[62] = locus YPL031C, strain PHO85, hits give low values
[63] = locus YPL153C, strain RAD53, hits give low values
[64] = locus YPL204W, strain HRR25, hits give low values
[65] = locus YPL209C, strain IPL1, hits give low values
[66] = locus YPL256C, strain CLN2, hits give low values
[67] = locus YPR025C, strain CCL1, hits give low values
[68] = locus YPR106W, strain ISR1, hits give low values
[69] = locus YPR111W, strain DBF20, hits give low values
[70] = strain NNK1, hits give low values
[71] = strain TSCII, hits give low values

Measured: normalized growth

Cc1ccc(-n2cccc2)c(NS(=O)(=O)c2ccc(-c3ccno3)s2)c1
active: [26] 0.667 | [42] 0.774 | [66] 0.791
inactive: [1] 0.94 | [2] 0.947 | [3] 0.944 | [4] 0.953 | [5] 0.938 | [6] 0.957 | [7] 0.933 | [8] 0.958 | [9] 0.937 | [10] 0.943 | [11] 0.899 | [12] 0.962 | [13] 0.941 | [14] 0.929 | [15] 0.894 | [16] 0.868 | [17] 0.902 | [18] 0.93 | [19] 0.936 | [20] 0.957 | [21] 0.976 | [22] 0.94 | [23] 0.914 | [24] 0.898 | [25] 0.76 | [27] 0.847 | [28] 0.888 | [29] 0.862 | [30] 0.941 | [31] 0.816 | [32] 0.891 | [33] 0.921 | [34] 0.941 | [35] 0.889 | [36] 0.816 | [37] 0.924 | [38] 0.885 | [39] 0.894 | [40] 0.941 | [41] 0.979 | [43] 0.923 | [44] 0.915 | [45] 0.905 | [46] 0.947 | [47] 0.918 | [48] 0.93 | [49] 0.965 | [50] 0.939 | [51] 0.953 | [52] 0.9 | [53] 0.939 | [54] 0.943 | [55] 0.9 | [56] 0.941 | [57] 0.906 | [58] 0.906 | [59] 0.923 | [60] 0.833 | [61] 0.952 | [62] 0.896 | [63] 0.872 | [64] 0.883 | [65] 0.953 | [67] 0.95 | [68] 0.932 | [69] 0.926 | [70] 0.938 | [71] 0.942

O=S(=O)(Nc1ccccc1Oc1ccccc1)c1ccc(-c2ccno2)s1
active: [42] 0.769
inactive: [1] 0.974 | [2] 0.961 | [3] 0.966 | [4] 0.968 | [5] 0.961 | [6] 0.969 | [7] 0.965 | [8] 0.968 | [9] 0.972 | [10] 0.964 | [11] 0.916 | [12] 0.978 | [13] 0.965 | [14] 0.968 | [15] 0.943 | [16] 0.911 | [17] 0.964 | [18] 0.96 | [19] 0.96 | [20] 0.969 | [21] 0.97 | [22] 0.963 | [23] 0.929 | [24] 0.976 | [25] 0.916 | [26] 0.961 | [27] 0.954 | [28] 0.98 | [29] 0.933 | [30] 0.969 | [31] 0.962 | [32] 0.953 | [33] 0.924 | [34] 0.964 | [35] 0.919 | [36] 1 | [37] 0.932 | [38] 0.941 | [39] 0.893 | [40] 0.962 | [41] 0.982 | [43] 0.914 | [44] 0.891 | [45] 0.906 | [46] 0.968 | [47] 0.948 | [48] 0.965 | [49] 0.973 | [50] 0.924 | [51] 0.968 | [52] 0.954 | [53] 0.966 | [54] 0.961 | [55] 0.932 | [56] 0.963 | [57] 0.908 | [58] 0.921 | [59] 0.995 | [60] 0.888 | [61] 0.968 | [62] 0.944 | [63] 0.93 | [64] 0.927 | [65] 0.965 | [66] 0.873 | [67] 0.971 | [68] 0.946 | [69] 0.929 | [70] 0.948 | [71] 0.967

NCCNS(=O)(=O)c1cccc2cnccc12
inactive: locus YAL040C, strain CLN3, hits give low values 1.02 | locus YCL061C, strain MRC1 (second series), hits give low values 1.01 | locus YDR363W, strain ESC2, hits give low values 0.973 | locus YER002W, strain NOP16, hits give low values 0.988 | locus YGR078C, strain PAC10, hits give low values 0.968 | locus YGR229C, strain SMI1, hits give low values 0.972 | locus YNL128W, strain TEP1, hits give low values 0.986 | locus YNL153C, strain GIM3, hits give low values 1.05 | locus YNL175C, strain NOP13, hits give low values 0.958 | locus YNL197C, strain WHI3, hits give low values 0.917 | locus YNL224C, strain SQS1, hits give low values 0.98 | locus YNL322C, strain KRE1, hits give low values 0.98 | locus YOR083W, strain WHI5 (second series), hits give low values 0.923 | locus YPL241C, strain CIN2, hits give low values 0.998
